Assay outcomes deposited in PubChem BioAssay by ICCB-Longwood Screening Facility, Harvard Medical School.
MenB inh: Mtb MenB enzyme inhibition; P9WNP5; AID 540299; hit rate 0.43% among 100,000; MenB enzyme assay, absorbance read-out; inhibition, % (no concentration beside the values); in the data active = inhibition above about 21%, passing the limit was not always enough
AID504770: growth inhibitors of E. coli YBA685 in a screen for V. cholerae RctB (chromosome II replication) inhibitors. E. coli YBA685 rctB-dependent plasmid, OD600 growth, 3 h; hits give low values. z-score (no concentration beside the values). hit rate 0.27% among 130,000; in the data active = z-score below about -2, passing the limit was not always enough
Polio RdRp inh: poliovirus RNA polymerase inhibition; P03300; poliovirus polymerase elongation, fluorescence polarization; hits give low values; % elongation, % (compound at 16.7 µg/mL); hit rate 0.66% among 150,000; AID 588519; in the data active = % elongation below about 90%
Mtb MbtI inh: inhibitors of Mycobacterium tuberculosis siderophore enzyme MbtI; AID 493033; inhibition, % (test concentration not listed); purified MbtI enzyme, fluorescence intensity read-out; hit rate 0.89% among 100,000; in the data active = inhibition mostly above about 56%, no sharp cut-off; inactive = mostly below about 77%
Target sequence (P9WFX0 whole entry, looked up): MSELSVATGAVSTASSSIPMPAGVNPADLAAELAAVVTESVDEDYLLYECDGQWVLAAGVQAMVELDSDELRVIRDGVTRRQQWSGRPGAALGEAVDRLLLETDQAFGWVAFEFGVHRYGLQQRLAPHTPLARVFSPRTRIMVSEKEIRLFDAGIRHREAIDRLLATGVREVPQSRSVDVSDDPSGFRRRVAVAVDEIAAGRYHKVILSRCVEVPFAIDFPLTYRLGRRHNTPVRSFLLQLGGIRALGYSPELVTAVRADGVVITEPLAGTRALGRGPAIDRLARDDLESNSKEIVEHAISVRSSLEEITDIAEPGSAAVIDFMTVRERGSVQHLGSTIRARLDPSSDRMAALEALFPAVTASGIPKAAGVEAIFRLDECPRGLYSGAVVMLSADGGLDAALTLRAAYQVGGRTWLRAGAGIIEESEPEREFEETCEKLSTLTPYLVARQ
A number is an active result; 0 = inactive; - = no result given. The list is not random: actives were taken first. Their share in the collection is about 1.4%.

SMILES	MenB inh	AID504770	Polio RdRp inh	Mtb MbtI inh
O=C(O)CCC(=O)N1CC(=O)Nc2ccccc21	0	0	0	-
COc1ccc(/C=C2/C(=O)N(C)c3ccccc32)cc1	0	0	0	0
CCN(CC(=O)NC1CCS(=O)(=O)C1)C(=O)c1cc(C)on1 (configuration not stated)	0	0	0	0
N#CC(C#N)=NNc1ccccc1	0	-3.65	0	0
CCCn1nnnc1SCC(=O)c1ccccc1	30.6	0	0	0
Cc1cc(=O)nc2c3ccccc3n(C(C)C(=O)N(C)Cc3ccccc3)n12 (configuration not stated)	0	0	0	0
NCC(=O)Nc1ccc(Br)cc1	0	0	0	0
NS(=O)(=O)c1ccc(NC(=O)CCC(=O)Nc2ccc(S(N)(=O)=O)cc2)cc1	0	0	0	0
NC(=O)c1sc(=S)n(-c2ccccc2)c1N	0	0	0	-
Cc1ccc2nc(NCn3nc(-c4ccccc4)oc3=S)sc2c1	0	0	0	0
CCOC(=O)c1c(N2C(=O)C=CC2=O)sc(C)c1-c1ccccc1	0	0	0	76.6
O=C(c1ccccc1)c1ccc(C(=O)c2ccccc2)cc1	0	0	82.0	-
CCCSc1nc(-c2ccc(OC)cc2)cc(-c2ccccc2OC)c1C#N	-	-	88.0	-
Cc1cc(NC(=O)CN2CCCc3ccccc32)no1	0	0	0	0
Cc1nn(C)c2c1S(=O)(=O)N=C(SCc1c(F)cccc1Cl)S2	0	0	88.0	84.0
O=C1C2C3C=CC(O3)C2C(=O)N1c1ccccc1C(F)(F)F (configuration not stated)	-	0	-	-
COc1cccc(CN(C)C(=O)c2ccc3c(c2)NC(=O)CS3)c1	0	0	0	0
COCCN(Cc1ccccc1)C(=O)c1ccc2c(c1)NC(=O)CS2	0	0	0	62.9
O=C(c1ccccc1)C1(c2ccccc2)OCCCCO1	0	0	0	-
CCOc1ccc(N2C(=O)CC(N3CCCCC3CC)C2=O)cc1 (configuration not stated)	0	0	0	54.7
O=C1N=c2ccccc2=C1c1c(O)n(-c2cccc(F)c2)[nH]c1=O	0	0	0	88.0
O=C(NCCc1ccccc1)c1sc(=S)n2c1[nH]c(=O)c1ccccc12	0	0	0	0
CC(C)N(CC(N)=O)Cc1ccc(-c2ccccc2)cc1	0	0	0	0
CNc1nc(-c2ccccc2)[n+](-c2ccccc2)s1	-	0	0	100.1
Cc1ccc(-n2sc3ccccc3c2=O)cc1	0	0	0	101.5
SMILES	MenB inh	AID504770	Polio RdRp inh	Mtb MbtI inh
NNc1ccc(Br)cc1	0	-6.35	0	-
COc1ccc2c(c1)c(=O)c1ccoc1n2C	0	0	0	0
CCOC(=O)c1cc(-c2ccc(S(=O)(=O)N(CC)c3cccc(C)c3)s2)on1	0	0	0	0
CC1(C)C(=O)NCCN1C(=O)CCC(=O)O	30.9	0	0	0
O=C(NCCc1ccc(O)c(O)c1)C(F)(F)F	-	0	0	84.9
Cc1cccc(NC(=O)CSc2nncc(=O)[nH]2)c1	0	0	0	57.8
O=C(c1ccccc1)N1CCCC(C(=O)N2CCC(Cc3ccccc3)CC2)C1 (configuration not stated)	0	0	0	0
Cc1onc(-c2ccccc2Cl)c1-c1nc(-c2ccc(Br)cc2)no1	0	0	0	0
COc1ccc(C/C(N)=N/O)cc1OC	21.0	0	0	0
O=S1(=O)CC(O)C(S(=O)(=O)c2ccccc2)C1 (configuration not stated)	0	0	0	0
O=C1C=CC(=O)N1c1ccccc1C(F)(F)F	-	-2.5	0	98.5
Nc1c(C(=O)NC2CCCCC2)sc(=S)n1-c1ccccc1	0	0	0	55.5
Cn1cnnc1SCc1cn2ccccc2n1	-	0	0	0
O=C(Cn1nc(Cc2ccncc2)c2ccccc2c1=O)NCCC1=CCCCC1	-	-2.25	-	-
O=C1C=CC(=O)N1c1cc(C(F)(F)F)ccc1Cl	-	0	0	98.2
CC(OC(=O)c1oc2ccccc2c1CSc1ncn[nH]1)C(=O)Nc1ccc(S(=O)(=O)Nc2ncccn2)cc1 (configuration not stated)	0	0	0	0
Cc1cccc(NC(=O)CSc2nnc(C)c(=O)[nH]2)c1	-	-	0	-
O=C(CSc1nnnn1Cc1ccccc1)c1ccccc1	0	0	0	0
CSc1cccc(N2CC(C(=O)N3CCCCC3C(N)=O)CC2=O)c1 (configuration not stated)	0	0	0	0
COC(=O)Nc1sc2c(c1C(=O)OC)CCC2	0	0	0	0
C=C1c2cccc(O)c2C(O)=C2C(=O)C3(O)C(O)=C(C(N)=O)C(=O)C(N(C)C)C3C(O)C12 (configuration not stated)	0	-6.9	0	0
COc1ccc2c(OC)cccc2c1	-	0	-	-
CCOC(=O)c1ccc(NC2CCCc3c2[nH]c2ccc(C)cc32)cc1 (configuration not stated)	0	0	0	0
CC1=CC(C)(C)N=C(Nc2nc(C)c3cc(C)cc(C)c3n2)N1	0	0	76.0	-
CCN1CN=C(Nc2nc(C)c3cc(C)ccc3n2)NC1	0	0	0	0
SMILES	MenB inh	AID504770	Polio RdRp inh	Mtb MbtI inh
CC(C)N(C(=O)NC(=O)Nc1ccc(C=C(C#N)C#N)cc1)S(C)(=O)=O	0	0	88.0	0
CCCc1ccc(OCC(=O)Nc2sc3c(c2C(=O)OC)CCCCC3)cc1	-	-	85.0	-
CC(C)C(=O)N1N=C(c2cccc(NS(C)(=O)=O)c2)CC1c1ccccc1 (configuration not stated)	0	0	0	0
N#C/C(=C\C=C\c1ccco1)c1nc(-c2ccccc2)cs1	0	0	0	0
COC(=O)c1c(NC(=O)C(F)(F)F)sc2c1CCCC2	0	0	88.0	-
Cc1ccc(N2C(=O)c3ccccc3C2=O)cc1	0	0	0	0
O=C(NC1CCCCC1)c1sc(=S)n2c1[nH]c(=O)c1ccccc12	0	0	0	96.0
O=c1c(=NNc2ccccc2)c(=O)c2ccccc12	0	0	0	0
Cc1c(P(=S)(N2CCOCC2)N2CCOCC2)cc(C#N)n1C	0	0	80.0	93.5
O=c1c(=NNc2nn[nH]n2)c(=O)c2ccccc12	0	0	-20.0	0
CCCCOC(=O)Sc1nc2ccccc2o1	0	0	0	91.2
c1ccc2c(c1)CCCN2Cc1cn2ccccc2n1	0	0	0	-
Cc1cc(N2CCOCC2)cc(C)[n+]1[O-]	45.8	0	0	0
CCC1CC(C)(C)CCN1C(=O)c1cc(=O)[nH]c(=O)[nH]1 (configuration not stated)	-	0	-	0
O=C1C=CC(=O)N1c1ccc(C(F)(F)F)cc1	-	0	-	-
O=C1ON(c2ccccc2)C(c2ccccc2)N1c1ccc(Cl)cc1 (configuration not stated)	0	0	0	0
CC(=O)Nc1nc(-c2ccccc2)[n+](-c2ccccc2)s1	-	0	-	-
COC(=O)c1c(NC(=O)Cc2cccs2)sc2c1CCCC2	39.3	0	0	0
NS(=O)(=O)c1ccc(NC(=O)CS)cc1	0	0	0	76.0
CC(CCc1ccccc1)NC(=O)NC1CC(=O)N(c2ccccc2)C1 (configuration not stated)	0	0	0	0
CN1C(=O)/C(=c2/[nH][nH]c(=O)/c2=C\C=C\c2ccccc2)C(=O)c2ccccc21	0	0	84.0	-
COc1ccc2nc(C(=O)O)sc2c1	0	0	86.0	-
